Laboratory results as given in PubChem BioAssay (EPA / NIEHS).
Activity calls are given as the source filed them. Rule for the calls: active = hit-call score of the fitted dose curve at least 0.9, where 1 is the maximum; inactive = score below 0.9.

Tests used:
[1] = read-out: urokinase plasminogen activator (uPA), PLAU (gene 5328); test: BSK_KF3CT_uPA: BioMAP Diversity Plus: KF3CT Assay for urokinase plasminogen activator (uPA) Biomarker Activity (AID 2283075); settings: primary human keratinocytes with fibroblasts; actives raise or lower the signal
How it was run: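 Human keratinocyte plus foreskin fibroblast primary co-culture exposed to chemical for 24 h. uPA levels were quantified by ELISA, and activity was fitted bidirectionally against a DMSO negative-control baseline.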

CD40, CD40 (gene 958) = test: BSK_LPS_CD40: BioMAP Diversity Plus: LPS Assay for CD40 Biomarker Activity (AID 2283076); settings: primary human HUVEC with PBMC; actives raise or lower the signal
How it was run: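 Using a multiplexed primary human co-culture (umbilical vein endothelium plus PBMC), CD40 was read by ELISA 24 h after dosing, with cytotoxicity tracked by sulforhodamine B staining of parallel cultures and activity fitted bidirectionally versus DMSO.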

[2] = read-out: E-selectin (Homo sapiens) (UniProt P16581); test: BSK_LPS_Eselectin: BioMAP Diversity Plus: LPS Assay for Eselectin Biomarker Activity (AID 2283077); settings: primary human HUVEC with PBMC; actives raise or lower the signal
How it was run: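 Dose chemical onto LPS-driven HUVEC/PBMC co-culture; after 24 h, run ELISA for E-selectin; fit up- and down-going responses relative to DMSO control.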

[3] = read-out: Interleukin-8 (IL8), CXCL8 (gene 3576); test: BSK_LPS_IL8: BioMAP Diversity Plus: LPS Assay for Interleukin-8 (IL8) Biomarker Activity (AID 2283078); settings: primary human HUVEC with PBMC; actives raise or lower the signal
How it was run: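 In this LPS system, chemical-treated human umbilical vein endothelium/PBMC co-cultures were harvested at 24 h for IL-8 ELISA.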

[4] = BSK_LPS_SRB: Viability Assessment in the BioMAP Diversity Plus: LPS Assay (AID 2283079); settings: primary human HUVEC with PBMC;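 note: total protein by sulforhodamine B absorbance as a cytotoxicity measure; measured one day after compound addition; fitted in both directions against DMSO so loss or gain of signal counts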
How it was run: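 Cytotoxicity endpoint in human endothelial–PBMC co-culture: 24 h exposure, then SRB (0.1%) staining, 560 nm read.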

[5] = read-out: Interleukin-1 alpha (IL1a), IL1A (gene 3552); test: BSK_LPS_IL1a: BioMAP Diversity Plus: LPS Assay for Interleukin-1 alpha (IL1a) Biomarker Activity (AID 2283080); settings: primary human HUVEC with PBMC; actives raise or lower the signal
How it was run: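 Primary human HUVEC and PBMC co-culture stimulated with LPS is dosed and harvested at 24 h. Both increases and decreases in ELISA-measured IL-1a are scored relative to DMSO.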

[6] = BSK_LPS_PGE2: BioMAP Diversity Plus: LPS Assay for Prostaglandin E2 (PGE2) Biomarker Activity (AID 2283082); settings: primary human HUVEC with PBMC; actives raise or lower the signal;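 for AC50: secreted prostaglandin E2 measured by ELISA in LPS-stimulated co-culture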
How it was run: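 HUVEC plus human PBMC co-culture stimulated with LPS; secreted PGE2 quantified by ELISA 24 h after chemical dosing. Activity fitted bidirectionally against DMSO baseline; parallel SRB staining (0.1% SRB after 10% TCA fixation, 560 nm) flags overt cytotoxicity.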

[7] = read-out: Macrophage colony-stimulating factor (MCSF), CSF1 (gene 1435); test: BSK_LPS_MCSF: BioMAP Diversity Plus: LPS Assay for Macrophage colony-stimulating factor (MCSF) Biomarker Activity (AID 2283083); settings: primary human HUVEC with PBMC; actives raise or lower the signal
How it was run: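 Bidirectional fit versus DMSO of ELISA-measured M-CSF in co-cultured human umbilical vein endothelial cells and PBMC, sampled 24 h after dosing.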

[8] = read-out: Tissue Factor, F3 (gene 2152); test: BSK_LPS_TissueFactor: BioMAP Diversity Plus: LPS Assay for Tissue Factor Biomarker Activity (AID 2283084); settings: primary human HUVEC with PBMC; actives raise or lower the signal
How it was run: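 Read-out: CD142 ELISA, 24 h. System: LPS-driven human endothelial/PBMC co-culture. Analysis: up- or down-signal fitted against DMSO.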

[9] = read-out: Monocyte Chemoattractant Protein-1 (MCP1), CCL2 (gene 6347); test: BSK_LPS_MCP1: BioMAP Diversity Plus: LPS Assay for Monocyte Chemoattractant Protein-1 (MCP1) Biomarker Activity (AID 2283081); settings: primary human HUVEC with PBMC; actives raise or lower the signal;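 for AC50: secreted MCP-1 protein quantified by ELISA in culture supernatant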
How it was run: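 Values derive from bidirectional fitting against DMSO of ELISA-measured MCP-1 in a human primary endothelial and mononuclear cell co-culture, 24 h after chemical addition under LPS activation.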

Measured: AC50

E-selectin (Homo sapiens), sequence (P16581 whole entry, looked up): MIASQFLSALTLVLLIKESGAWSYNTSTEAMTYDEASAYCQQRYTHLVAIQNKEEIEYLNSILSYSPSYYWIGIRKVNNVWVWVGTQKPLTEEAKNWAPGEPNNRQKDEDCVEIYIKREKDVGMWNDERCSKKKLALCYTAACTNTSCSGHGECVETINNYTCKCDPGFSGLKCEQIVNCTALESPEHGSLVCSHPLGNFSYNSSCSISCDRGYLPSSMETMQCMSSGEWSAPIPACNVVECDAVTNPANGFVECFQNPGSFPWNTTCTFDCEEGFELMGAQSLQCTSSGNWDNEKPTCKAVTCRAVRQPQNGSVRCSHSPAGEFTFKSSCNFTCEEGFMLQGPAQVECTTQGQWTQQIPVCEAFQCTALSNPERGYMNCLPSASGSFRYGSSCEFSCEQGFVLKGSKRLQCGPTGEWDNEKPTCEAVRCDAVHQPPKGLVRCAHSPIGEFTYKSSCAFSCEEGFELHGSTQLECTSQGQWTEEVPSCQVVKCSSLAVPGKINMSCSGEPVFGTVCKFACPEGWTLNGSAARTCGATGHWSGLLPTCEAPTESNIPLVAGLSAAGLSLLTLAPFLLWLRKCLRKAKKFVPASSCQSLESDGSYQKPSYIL

COCCOCCOCCOC
not listed: [9]
inactive: all other assays above

Cc1c(-c2cccnc2)c2ccccc2n1CCCCC(=O)O
active: [6] 1.14 µM
not listed: [9]
inactive: all other assays above

CCCCC(CC)COC(=O)c1ccc(C(=O)OCC(CC)CCCC)cc1 (stereo not given)
not listed: [9]
inactive: all other assays above

O=c1[nH]c2ccc(S(=O)CCN3CCC(Cc4ccc(F)cc4)CC3)cc2o1 (stereo not given)
not listed: [9]
inactive: all other assays above

O=C1CCC(N2C(=O)c3ccccc3C2=O)C(=O)N1 (stereo not given)
not listed: [3]
inactive: all other assays above

Cc1ccc(S(=O)(=O)O)cc1C
not listed: [3]
inactive: all other assays above

COC(=O)c1c(Cl)c(Cl)c(C(=O)OC)c(Cl)c1Cl
active: CD40, CD40 (gene 958) 11.4 µM | [7] 20 µM
not listed: [9]
inactive: all other assays above

CCCN(C1CCN(C(=O)C2CCNCC2)CC1)[C@@H]1CCc2ccc(OC)cc2C1
not listed: [9]
inactive: all other assays above

COc1ccc(-n2nc(C(F)F)cc2-c2ccc(S(C)=O)cc2)cc1 (stereo not given)
active: CD40, CD40 (gene 958) 1.7 µM | [5] 4.92 µM | [6] 0.342 µM
not listed: [9]
inactive: all other assays above

O=C(OC[C@H]1O[C@@H](OC(=O)c2cc(O)c(O)c(OC(=O)c3cc(O)c(O)c(O)c3)c2)[C@H](OC(=O)c2cc(O)c(O)c(OC(=O)c3cc(O)c(O)c(O)c3)c2)[C@@H](OC(=O)c2cc(O)c(O)c(OC(=O)c3cc(O)c(O)c(O)c3)c2)[C@@H]1OC(=O)c1cc(O)c(O)c(OC(=O)c2cc(O)c(O)c(O)c2)c1)c1cc(O)c(O)c(OC(=O)c2cc(O)c(O)c(O)c2)c1
active: [1] 1.08 µM | [4] 10 µM
not listed: [8] | [9]
inactive: all other assays above

CCOc1cccc(-n2cc(C(=O)N3CCN(c4cc(C(=O)O)c5ccccc5c4)CC3)nc2-c2ccc(C)cc2)c1
active: [1] 31.2 µM | CD40, CD40 (gene 958) 14.2 µM | [2] 31.3 µM | [3] 27.2 µM | [4] 13.7 µM | [5] 19.2 µM | [9] 30.7 µM | [6] 29.4 µM | [7] 23.2 µM | [8] 19.2 µM

CC(=O)OCCC(C)C
not listed: [9]
inactive: all other assays above

CCCCCCCCCCCCc1ccccc1
active: CD40, CD40 (gene 958) 30.7 µM
not listed: [3]
inactive: all other assays above

CCOC(=O)COc1ccc2c(c1)CC(NCC(O)c1cccc(Cl)c1)CC2 (stereo not given)
inactive: [1] | [2] | [8]
active: CD40, CD40 (gene 958) 29 µM | [3] 27.4 µM | [4] 28.4 µM | [5] 18.3 µM | [6] 27.6 µM | [7] 34.5 µM

O=P(OC(CCl)CCl)(OC(CCl)CCl)OC(CCl)CCl
not listed: [3]
inactive: all other assays above

Nc1nc2ncc(CNc3ccc(C(=O)N[C@@H](CCC(=O)O)C(=O)O)cc3)nc2c(=O)[nH]1
not listed: [9]
inactive: all other assays above

COc1ccc2sc(C(=O)Nc3nnn[nH]3)c(OC(C)C)c2c1
active: [1] 29.5 µM | CD40, CD40 (gene 958) 7.18 µM | [2] 23.4 µM | [4] 9.83 µM | [5] 13.2 µM | [9] 19.8 µM | [6] 34.1 µM | [7] 14.1 µM | [8] 33.2 µM

C1N2CN3CN1CN(C2)C3
not listed: [3]
inactive: all other assays above

CC1(C)C(=O)N(Br)C(=O)N1Br
not listed: [3]
inactive: all other assays above

CC(C)=CCCC(C)CCO (stereo not given)
not listed: [9]
inactive: all other assays above

CN(C)c1ccc(N=NS(=O)(=O)O)cc1
active: [8] 5.8 µM
not listed: [3]
inactive: all other assays above

CC(O)CN(CCN(CC(C)O)CC(C)O)CC(C)O (stereo not given)
not listed: [3]
inactive: all other assays above

CC(C)CC(C)(O)C#CC(C)(O)CC(C)C (stereo not given)
not listed: [3] | [9]
inactive: all other assays above

CC(C)c1cccc(C(C)C)c1N1C(=O)c2ccc(O)cc2C1=O
active: [1] 36.7 µM | CD40, CD40 (gene 958) 8.13 µM | [2] 18.9 µM | [4] 17.4 µM | [7] 9.36 µM
inactive: [5] | [6] | [8]

CC(C)CCO
not listed: [3] | [9]
inactive: all other assays above

CC(=O)c1ccc2c(c1)[C@H](NC(=O)c1ccc(F)cc1)[C@@H](O)C(C)(C)O2
not listed: [3]
inactive: all other assays above

CC(C)=CCCC(C)=CC=O
not listed: [3] | [9]
inactive: all other assays above

O=C(O)CC(O)C(=O)O (stereo not given)
not listed: [3] | [9]
inactive: all other assays above

Cn1c(=O)c2c(ncn2C)n(C)c1=O
not listed: [3] | [9]
inactive: all other assays above

CC(=O)OC[C@H]1O[C@@](COC(C)=O)(O[C@H]2O[C@H](COC(C)=O)[C@@H](OC(C)=O)[C@H](OC(C)=O)[C@H]2OC(C)=O)[C@@H](OC(C)=O)[C@@H]1OC(C)=O
not listed: [3] | [9]
inactive: all other assays above

CCOC(=O)CC(CC(=O)OCC)(OC(C)=O)C(=O)OCC
not listed: [3] | [9]
inactive: all other assays above

CC(C)=CCC/C(C)=C\CO
not listed: CD40, CD40 (gene 958) | [9]
inactive: all other assays above

Nc1cccc(N)c1
not listed: [3] | [9]
inactive: all other assays above

CCc1cc(SCc2sc(-c3ccc(C(F)(F)F)cc3)nc2CN2CCN(c3ccc(OC)cc3)CC2)ccc1OCC(=O)O
active: [1] 5.22 µM | CD40, CD40 (gene 958) 6.6 µM | [2] 14.8 µM | [4] 13.4 µM | [5] 30.6 µM | [9] 12.3 µM | [6] 20 µM | [7] 13.3 µM | [8] 30.2 µM

NC(=O)NO
not listed: [3] | [9]
inactive: all other assays above

Cc1ccc(O)cc1
active: [6] 4.37 µM
not listed: [3] | [9]
inactive: all other assays above

Cc1ccc(N)cc1O
active: [6] 4.87 µM
not listed: [3]
inactive: all other assays above

CC(C)CCCCCCCOC(=O)CCCCC(=O)OCCCCCCCC(C)C
not listed: [3] | [9]
inactive: all other assays above

COc1cccc(-c2ccc(/C=C\CN3CCCCCC3)cc2Cl)c1
active: [1] 33.5 µM | CD40, CD40 (gene 958) 28.6 µM | [4] 26.8 µM | [5] 28.4 µM
inactive: [2] | [6] | [7] | [8]

O=C(O)c1cccc(Oc2ccccc2)c1
not listed: [3] | [9]
inactive: all other assays above

CCN(C(=O)c1cc(C)cc(OC[C@H](C)Nc2ccncc2)c1)C(C)C
active: [1] 13.5 µM
not listed: [3] | [9]
inactive: all other assays above

C=CCCCCCCCCC(=O)O
active: [6] 8.17 µM
not listed: [3] | [9]
inactive: all other assays above

Oc1ccc2c(c1)-c1ccccc1C2
active: CD40, CD40 (gene 958) 20 µM | [4] 20 µM | [6] 13.2 µM
not listed: [3] | [9]
inactive: all other assays above

O=C1CCCCCN1
not listed: [3] | [9]
inactive: all other assays above

Cc1ccc(C)c(O)c1
active: [6] 9.83 µM
not listed: [3] | [9]
inactive: all other assays above

O=c1n(CC2CO2)c(=O)n(CC2CO2)c(=O)n1CC1CO1 (stereo not given)
active: CD40, CD40 (gene 958) 16.3 µM | [2] 20 µM | [4] 12.2 µM | [9] 19.5 µM | [7] 20 µM
inactive: [1] | [5] | [6] | [8]

CC[C@H](C)C(=O)O[C@H]1C[C@@H](C)C=C2C=C[C@H](C)[C@H](CC[C@@H]3C[C@@H](O)CC(=O)O3)[C@H]21
active: [1] 32.5 µM | CD40, CD40 (gene 958) 13.8 µM | [2] 0.398 µM | [4] 3.95 µM | [5] 3.95 µM | [7] 34 µM
inactive: [6] | [8]

CNCc1ccc(NC(=O)c2c[nH]c3c2C(=O)CCC3)cc1
not listed: [3]
inactive: all other assays above

CC[C@H]1CC[C@H](NCc2cc3c(cc2OC)[C@H]2C[C@H]2C(=O)N3C)[C@H](c2ccccc2)N1
not listed: [3]
inactive: all other assays above

CCOCCO
not listed: [3] | [9]
inactive: all other assays above

CC(C)=CCC/C(C)=C/CO
not listed: [3] | [9]
inactive: all other assays above

CC1=CC(=O)CC(C)(C)C1
not listed: [3]
inactive: all other assays above
